Where “and” joins values, the source holds several entries; their conditions need not be identical. Equal entries are not always repeated. Records with an inconclusive call do not appear. Where a structure was tested more than once in an assay, its records may differ in their call. Calls of active or inactive are those of the source. Rule for the calls: active = hit-call score of the fitted dose curve at least 0.9, where 1 is the maximum; inconclusive = response in the unintended direction; inactive = score below 0.9.

Chain of Estrogen receptor beta (Homo sapiens) (Q92731 whole entry, looked up, the tested form may be a part): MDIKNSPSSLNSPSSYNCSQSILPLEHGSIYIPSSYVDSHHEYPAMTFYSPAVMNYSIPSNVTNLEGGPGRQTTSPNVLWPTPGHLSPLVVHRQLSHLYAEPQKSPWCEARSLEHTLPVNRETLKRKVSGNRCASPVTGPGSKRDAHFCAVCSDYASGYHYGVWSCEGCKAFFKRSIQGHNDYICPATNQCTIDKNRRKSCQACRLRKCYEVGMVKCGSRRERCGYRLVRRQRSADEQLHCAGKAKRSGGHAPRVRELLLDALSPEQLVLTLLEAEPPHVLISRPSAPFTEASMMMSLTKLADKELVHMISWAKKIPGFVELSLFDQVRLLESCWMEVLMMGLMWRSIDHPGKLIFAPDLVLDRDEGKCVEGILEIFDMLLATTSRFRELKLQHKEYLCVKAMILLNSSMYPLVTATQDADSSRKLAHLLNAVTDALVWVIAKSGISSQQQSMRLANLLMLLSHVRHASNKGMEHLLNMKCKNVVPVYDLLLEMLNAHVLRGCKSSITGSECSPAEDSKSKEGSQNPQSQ

The assay has as its target Estrogen receptor beta (Homo sapiens) (UniProt Q92731). The experiment in a line: OT_ER_ERbERb_0480: Odyssey Thera (OT) 8-hour HEK293T Protein-Complementation Assay for Estrogen Receptor-beta/-beta Homodimer (AID 2283357). On the procedure: OT_ER_ERbERb_0480 is a cell-based assay that uses HEK293T, a human kidney cell line, with measurements taken at 8 hours after chemical dosing in a 384-well plate.OT_ER_ERbERb_0480 is one of one assay component(s) measured or calculated from the OT_ER_ERbERb_0480 assay. It is designed to make measurements of protein fragment complementation, a form of binding reporter, as detected with fluorescence intensity signals by Protein-fragment Complementation technology.Data from the assay component OT_ER_ERbERb_0480 was analyzed into 1 assay endpoint. This assay endpoint, OT_ER_ERbERb_0480, was analyzed in the positive analysis fitting direction relative to DMSO as the negative control and baseline of activity. Using a type of binding reporter, measures of receptor for gain-of-signal activity can be used to understand the binding at the pathway-level as they relate to the gene ESR2. Furthermore, this assay endpoint can be referred to as a primary readout, because the performed assay has only produced 1 assay endpoint. To generalize the intended target to other relatable targets, this assay endpoint is annotated to the nuclear receptor intended target family, where the subfamily is steroidal.
Protein-fragment complementation assay, or PCA, is a method for the identification and quantification of protein-protein interactions. In the PCA, the proteins of interest ("bait" and "prey") are each covalently linked to fragments of a third protein (e.g. DHFR, which acts as a "reporter"). Interaction between the bait and the prey proteins brings the fragments of the reporter protein in close proximity to allow them to form a functional reporter protein whose activity can be measured. The OT ER beta / ER beta assay is a homodimer PCA of the ligand binding domain (LBD; amino acids 310-547) of human ER beta stably expressed in HEK293T cells. […] Cells are fixed in 4 percent formaldehyde and stained with Draq5 (BioStatus) to identify cells prior to signal detection. Fluorescent signal in the basal state of the assay is very low and is primarily punctuate and cytoplasmic. Modulation of this assay is quantified as an increase in mean fluorescence intensity in the nucleus (for agonists) or in the nucleus and cytoplasm (antagonists) relative to vehicle controls, and can be quantified on a high content imaging device or a laser scanning cytometer. The latter instrument is favored for this assay because of the rapid mode of data acquisition, the ability to acquire data from the entire cell population in a well (as opposed to a fraction of the well on the high content devices) and the larger dynamic range typically achieved with this instrument. To assess sensitivity of the ER beta/ER beta LBD assay to ligand, cells were treated with the ER agonist 17- beta-estradiol (E2) in 10-point concentration- response format for 8 hours and monitored response on a laser scanning plate cytometer (Acumen eX3; TTP Lab Tech).
Turning to `Cc1c2ccccc2c(C)c2c1ccc1ccccc12`, the compound was classed as inactive. For the compound `CCCCCc1ccc(N)cc1`, the AC50 was 65.3 µM (active) and 55.7 µM (active) and 56.6 µM (active); the result was inactive.

Take `COCC(C)OCC(C)OCC(C)O` (stereo not given): the compound was classed as inactive. Same read-out and setting: the same measure for `CC1(C)NC(=O)N(c2ccc([N+](=O)[O-])c(C(F)(F)F)c2)C1=O`: “inactive”. The same measure, in the same setting: the value for `CCN(CC)C(=O)c1cc(S(=O)(=O)Cc2ccccc2)c(N2CCC(c3ccccc3)CC2)cc1N(CC)CCN(C)C` was “inactive”.

On to `O=c1ccc2ccccc2o1`, for which the result was inactive. Turning to `O=C1O[C@H]([C@@H](O)CO)C(O)=C1O`, the result was inactive. The same measure, in the same setting: the value for `CCCCCCCCCCCC[N+](C)(C)C` was “inactive”; that for `O=C(Nc1ccc(Cl)cc1)Nc1ccc(Cl)c(Cl)c1` was “inactive”. For `Cc1ccc2oc(CN(Cc3ccccc3)C(=O)Nc3c(F)cc(F)cc3F)c(-c3ccc(Cl)cc3)c2c1`, the outcome was inactive. The same measure, in the same setting: the same measure for `CC[C@H](NC(=O)c1cc(F)ccc1NS(=O)(=O)c1cccc2cccnc12)c1ccccc1`: “inactive”; for `OC12N=C(c3ccccc3)SC1Cc1cc(Cl)ccc12` (stereo not given): “inactive”. For the compound `O=C1CCC(C2CCCCC2)CC1`, the result was inactive. Regarding `CC(C)(O)c1ccc(CNC(=O)c2cccnc2Oc2ccc3nonc3c2)cc1`, the outcome was inactive. Still for that read-out and setting: the same measure for `CCOC(=O)O[C@H](C)OC(=O)c1ccc2c(c1)cc(C(=O)NC1CCN(C(C)C)CC1)n2Cc1cc(-c2ccc(Cl)s2)on1`: “inactive”; for `CO[C@H]1/C=C/O[C@@]2(C)Oc3c(C)c(O)c4c(O)c(c(/C=N/N5CCN(C)CC5)c(O)c4c3C2=O)NC(=O)/C(C)=C\C=C\[C@H](C)[C@H](O)[C@@H](C)[C@@H](O)[C@@H](C)[C@H](OC(C)=O)[C@@H]1C`: “inactive”.

On to `c1ccc2n[nH]nc2c1`, for which the compound was called inactive.

Turning to `CN1C(=O)N(c2ccccc2Br)Cc2cnc(Nc3ccc4c(c3)OCC(CO)O4)nc21` (stereo not given), the compound was classed as inactive. `c1ccc(C[n+]2cccc3ccccc32)cc1`: the compound was classed as inactive. In the case of `Oc1ccc2ccccc2c1`, the AC50 was 37.7 µM (active). In the case of `CC[C@@H]1C[C@H](N(Cc2cc(C(F)(F)F)cc(C(F)(F)F)c2)C(C)=O)c2cc(C(F)(F)F)ccc2N1C(=O)OC(C)C`, the outcome was inactive.

As to `CCCCCCCC[Si](OCC)(OCC)OCC`, the compound was classed as inactive.

Take `CCCCOC(=O)c1ccc(O)cc1`: the AC50 is 4.69 µM (active) and 5.25 µM (active) and 5.52 µM (active).

`Clc1ccccc1C(c1ccccc1)(c1ccccc1)n1ccnc1`: the call was inactive. The same measure, in the same setting: the value for `CC(C)(c1cc(Br)c(O)c(Br)c1)c1cc(Br)c(O)c(Br)c1` was “inactive”; that for `COc1cc(C(=O)NC2CCN(C)CC2)ccc1Nc1ncc2c(n1)N(C1CCCC1)CC(F)(F)C(=O)N2C` was “inactive”; that for `COc1cccc([C@H](O)C2CCN(CCc3ccc(F)cc3)CC2)c1OC` was “inactive”. Same read-out and setting: the same measure for `CC(=O)N1CCN(c2ccc(OC[C@H]3CO[C@](Cn4ccnc4)(c4ccc(Cl)cc4Cl)O3)cc2)CC1`: “inactive”; for `CC(C)(C)c1csc(-c2cc3cc(OCc4ccccc4CC(=O)O)ccc3o2)n1`: “inactive”.

With `CCCCCCCCCCCCO`, the result was inactive. For `O=C(O)Cn1c(=O)n(Cc2ccc(Br)cc2F)c(=O)c2ccc(Cl)cc21`, the outcome was inactive. On the same count and under the same terms, the same measure for `NCc1cccc(C2CCN(C(=O)c3ccc(C#Cc4ccccc4F)o3)CC2)c1`: “inactive”; for `CCO[Si](CCCNC(N)=O)(OCC)OCC`: “inactive”; for `CC1=CC(=O)/C(=C(/C)O)C(=O)O1`: “inactive”. Same read-out and setting: the same measure for `CCCCOC(=O)CC(CC(=O)OCCCC)(OC(C)=O)C(=O)OCCCC`: “inactive”. Consider `Cc1cc(F)ccc1-c1cc(N2CC[C@@H](O)[C@H]2CO)ncc1N(C)C(=O)C(C)(C)c1cc(C(F)(F)F)cc(C(F)(F)F)c1`, for which the call was inactive.

Regarding `Cc1cc2c(cc1C(F)(F)F)N(C(=O)Nc1ccc(Oc3cccnc3C)nc1)CC2`, the compound was called inactive. As for `CCCCCCCCOC(=O)c1cc(O)c(O)c(O)c1`, the AC50 is 12.4 µM (active). On to `O=C(O)Cc1cc(I)c(Oc2ccc(O)c(I)c2)c(I)c1`, for which the compound was called inactive.

In general, AC50 refers to the concentration at which the activity in the assay is half-maximal.

The values are drawn from PubChem BioAssay (EPA / NIEHS).
